Compound activity: PubChem, National Center for Advancing Translational Sciences (NCATS)
G9a block – qHTS Assay for Inhibitors of Histone Lysine Methyltransferase G9a. hit rate 8.8% among 350,000. Potency, µM (highest dose often 102 µM), actives largely listed as inhibitors. G9a H3K9 monomethylation, AlphaScreen, 2 h. AID 504332, 2011. Histone-lysine N-methyltransferase EHMT2 (Homo sapiens), Q96KQ7; further: nearly all actives have a fitted effect of over 75% in size
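Quantitative HTS format: methyltransferase activity on a biotin-tagged H3K9 peptide is measured by AlphaScreen, using a rabbit anti-monomethyl-H3K9 antibody with streptavidin donor and anti-IgG acceptor beads. Final levels are 20 nM enzyme, 500 nM peptide, 20 uM SAM; 2 h RT.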
HP1b binding inh – HTS for Inhibitors of HP1-beta Chromodomain Interactions with Methylated Histone Tails; Potency, µM (series often up to 114 µM), hits mostly inhibitors; hit rate 0.56% among 390,000; AlphaScreen HP1-beta / biotin-H3K9me3 peptide binding; Chromobox protein homolog 1 (Homo sapiens), P83916; AID 540317, 2011; further: nearly all actives have a fitted effect of over 70% in size
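AlphaScreen: HP1-beta (50 nM) preformed 30 min with biotin-H3(1-18)K9me3 peptide (50 nM) in PBS pH 7.4, 0.01% Tween-20. Compound added for 30 min at RT, then streptavidin donor/nickel chelate acceptor beads (10 ug/mL) for 30 min.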
BAZ2B inh – qHTS Assay for Inhibitors of BAZ2B. AlphaScreen BAZ2B-H3K14Ac peptide displacement. Potency, µM (titrated, usually from 114 µM), actives largely listed as inhibitors. hit rate 4.4% among 360,000. Bromodomain adjacent to zinc finger domain protein 2B (Homo sapiens), Q9UIF8. AID 504333, 2011; further: nearly all actives have a fitted effect of over 60% in size
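Inhibition is scored as reduced AlphaScreen emission. The BAZ2B/b-H3(5-23)K14Ac complex (50 nM each) in PBS pH 7.4, 0.01% Tween-20 meets compound (up to 110 uM) for 30 min at RT before bead addition.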
Sfp inh – qHTS Assay for Inhibitors of Bacillus subtilis Sfp phosphopantetheinyl transferase (PPTase); 4'-phosphopantetheinyl transferase ffp (Bacillus subtilis), Q9F4F7; Biochemical Sfp PPTase activity, qHTS; Potency, µM, usual class: inhibitors; hit rate 3.5% among 310,000; AID 1490, 2009;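 further: the enzyme is Sfp with the accession as filed and its product quenches rhodamine fluorescence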
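Step 1, compound plus 15 nM Sfp-PPTase, 15 min, room temperature. Step 2, add rhodamine-CoA (5 uM) and BHQ-2-YbbR (12.5 uM). Step 3, read 525/598 nm fluorescence at 0 and 30 min.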
12-LOX inh – Primary qHTS assay for inhibitors of human arachidonate 12S-lipoxygenase (ALOX12): Round 2; purified 12hLO, xylenol orange hydroperoxide absorbance; Potency, µM (top dose mostly 108 µM), usual class: inhibitors; hit rate 1.1% among 580,000; AID 1671190, 2021
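Hydroperoxide product was detected by ferrous iron/xylenol orange as the 573 to 405 nm absorbance ratio. Arachidonic acid at 40 uM (final) was turned over for 30 min at room temperature by 150 nM human 12hLO, pH 7.0 Hepes buffer, after 15 min compound preincubation.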
JMJD2A Tudor – qHTS Assay for Inhibitors of JMJD2A-Tudor Domain; AlphaScreen JMJD2A-Tudor / H3K4me3 peptide binding; Potency, µM (doses to about 114 µM), hits mostly inhibitors; hit rate 4.4% among 390,000; Lysine-specific demethylase 4A (Homo sapiens), O75164; further: nearly all actives have a fitted effect of over 50% in size
Numbers stand for hits; 0 = inactive; ? = inconclusive; - = no result given; [ ] = another dose, or the depositor's remark. Sampled rows, rich in hits. Any-hit rate of the full collection: about 8.7%. The call rests on the fitted dose curve; in most records, active means well fitted curve in the direction sought with a large enough effect; inconclusive means small, poorly fitted or top-dose-only effect, or another doubt; inactive means no such curve, though single readings can be large; an effect the other way counts as inactive or inconclusive.

SMILES	G9a block	HP1b binding inh	BAZ2B inh	Sfp inh	12-LOX inh	JMJD2A Tudor
Cc1ccccc1C1=NN(S(C)(=O)=O)C(c2ccc3nccnc3c2)C1 (stereo unspecified)	-	-	-	-	0	-
Cc1cn2nc(C(=O)N3CCC(NC(=O)COc4ccc(F)cc4)CC3)cc2c(=O)[nH]1	-	-	-	-	0	-
COc1ccc(C(=O)c2c(C(F)(F)F)oc3c2C(=O)c2ccccc2C3=O)cc1OC	14.1µM	?	?	0	0	?
CC1(C)CC(=O)C2=C(C1)N1CCc3cc4c(cc3C1=CC2c1ccc(F)cc1)OCCCO4 (stereo unspecified)	-	-	-	-	25µM	-
CC(=NNc1nc2ccccc2o1)c1ncccn1	-	0	-	-	0	10µM
O=C1c2ccccc2C(=O)C1c1cc2ccccc2cn1	-	0	-	-	-	0
Clc1ccc(-c2nnc(N3CCCC3)nn2)cc1	7.08µM	?	?	0	0	0
O=C(O)c1ccccc1-c1c2cc(Br)c(=O)c(Br)c-2oc2c(Br)c(O)c(Br)cc12	?	-	-	79µM	-	-
Cc1ccc(-c2nn(C)c(=O)c3ccccc23)cc1S(N)(=O)=O	-	-	-	-	0	-
CC1=C(C(=O)Nc2cccc(C(=O)N3CCN(c4ccccc4)CC3)c2)SCCO1	-	-	-	-	0	-
O=C(NCc1ccccn1)c1ccc2c(c1)-c1ccccc1C2	-	-	-	-	0	-
CN1C[C@H](O)C[C@H]1c1nc(-c2ccc3c(c2)OCO3)no1	-	-	-	-	0	-
COc1ccc(N2CCN(C(=O)c3nc(-c4ccc(Cl)cc4)n4c3CCCCC4)CC2)cc1	11µM	?	45µM	-	0	35µM
COc1ccccc1CNC(=O)CSc1ccsc1[N+](=O)[O-]	50µM	0	?	0	0	0
Cc1ccc2nc(C)cc(C(=O)OC(C)C(=O)Nc3cc(C)on3)c2c1 (stereo unspecified)	-	-	-	-	0	-
C/C(=N/Nc1ccc(S(N)(=O)=O)cc1[N+](=O)[O-])c1ccc(Br)s1	-	-	-	-	0	-
CC12CCC(C[N+](C)(C)C1)C2(C)C (stereo unspecified)	?	0	0	0	?	22.4µM
Cc1cc(C)cc(NC(=O)Cn2c(-c3ccccc3)nc(C)c(CCO)c2=O)c1	-	-	-	-	0	-
CCOC(=O)CSc1nc2ccc(NC(=O)c3ccccc3)cc2s1	?	0	0	-	0	0
CN1CC(=O)N(c2ccccc2)Cc2c(NC3CC3)ncnc21	-	-	-	-	0[6.33 µM]	-
CN(c1ccc(F)cc1)S(=O)(=O)c1ccc(Cl)c(C(=O)NCC(c2ccco2)N2CCCCC2)c1 (stereo unspecified)	28µM	0	56µM	-	0.79µM	?
COc1ccc(-c2cn(-c3ccc(C)cc3)c(=O)n2CC(=O)Nc2cccc(F)c2)cc1	?	0	?	0	?	79.4µM
O=c1c2ccccc2nc(SCc2cn3ccsc3n2)n1-c1ccccc1F	?	0	?	0	0	0
CN(Cc1cccs1)C(=O)Cn1c(=O)c2c(ncn2C2CCCC2)n(Cc2ccccc2)c1=O	-	-	-	-	0	-
O=C1OC2C3CC(C2Sc2ccc(Cl)cc2)C(C(=O)O)C13 (stereo unspecified)	-	-	-	-	0	-
Cc1ccc(C(=O)NCCn2ccc3ccccc32)cc1[N+](=O)[O-]	0	0	-	0	0	79µM
CC1=CC(=Nc2c(C)n(C)n(-c3ccccc3)c2=O)C=CC1=O	10µM	-	45µM	8.9µM	-	-
CS(=O)(=O)c1ccc(N)cc1	44.7µM	0	0	0	0	0
C(=C\c1nc(N2CCCCCC2)c2ccccc2n1)/c1ccccc1	0	0	0	28.2µM	0	0
